# Measurements reported in PubChem BioAssay.
# The source made the active and inactive calls.
# Key:
# [1] = optical density shifts of acrAB sulA E. coli – strain DRC41, OD650, 48 h, E. coli filamentation inducer project, primary screen (AID 1152); details: higher = more signal, called active from +8 up or from −8 down;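 note: E. coli MC1000 strain DRC41 lacking acrAB efflux pump and sulA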
# [2] = probe aLefty1 binding on compound microarray – biochemical, small-molecule microarray, 635/667 nm fluorescence, primary screen (AID 1153); details: higher = more signal;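 note: score merges spot fluorescence with signal-to-noise ratio from the scanned slide images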
# [3] = plasmodial surface anion channel blockers, osmotic lysis – cell-based, P. falciparum Indochina, OD700, 1 h, primary screen (AID 1154); details: P. falciparum Indochina infected RBC osmotic lysis, higher = more signal, called active from +8 up or from −8 down
# [4] = plasmodial surface anion channel blockers, osmotic lysis – cell-based, P. falciparum Indochina, OD700, 2 h, primary screen (AID 1155);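 note: lysis reports solute entry through the parasite surface anion channel PSAC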; details: P. falciparum Indochina infected erythrocytes, higher = more signal, called active from +8 up or from −8 down
# [5] = changes in parasitized red cell lysis, either direction – P. falciparum Indochina, OD700, 3 h, PSAC antagonist project, primary screen (AID 1156); details: P. falciparum-infected erythrocytes, osmotic lysis, higher = more signal, called active from +8 up or from −8 down
# [6] = plasmodial surface anion channel blockers, osmotic lysis – cell-based, P. falciparum Indochina, OD700, 18 h, primary screen (AID 1157); details: P. falciparum Indochina infected erythrocytes, osmotic lysis OD700, 18 h; higher = more signal, called active from +8 up or from −8 down
# [7] = S6 kinase pathway phospho-S6 level changes – cell-based, A549, cytoblot, luminescence, serum-stimulated, primary screen (AID 1158); details: 5 h, higher = more signal;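 note: serum-stimulated A549 lung adenocarcinoma cells; signal is phosphorylated S6 detected by cytoblot immunostaining with HRP secondary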
# [8] = target: NADPH oxidase 2 (Homo sapiens) (UniProt P04839); test: compounds shifting NOX2 Amplex Red fluorescence – cell-based, HEK293-NOX2, PMA-stimulated, NOX inhibitor project, primary screen (AID 1159); details: 45 min, higher = more signal, called active from +8 up or from −8 down; note: test concentration not given here
# [9] = target: NADPH oxidase 4 (Homo sapiens) (UniProt Q9NPH5); test: compounds shifting NOX4 Amplex Red fluorescence – cell-based, HEK293-NOX4, tetracycline-induced, NOX inhibitor project, primary screen (AID 1160); details: HEK293-NOX4, Amplex Red H2O2 fluorescence, 45 min; higher = more signal, called active from +8 up or from −8 down
# [10] = target: NADPH oxidase 5 (Homo sapiens) (UniProt Q96PH1); test: compounds shifting NOX5 Amplex Red fluorescence – cell-based, HEK293-NOX5, NOX inhibitor project, primary screen (AID 1161); details: HEK293-NOX5, ionomycin, 45 min, higher = more signal
# [11] = compound effects on lung adenocarcinoma cell viability – A549, calcein-AM fluorescence, 48 h, basal, profiling panel (AID 1162); details: higher = more signal; note: test concentration not given here
# [12] = compound effects on differentiated 3T3-L1 adipocyte viability – cell-based, 3T3-L1 adipocytes, calcein-AM fluorescence, 48 h, basal, profiling panel (AID 1163); details: 3T3-L1 adipocytes viability, higher = more signal; note: test concentration not given here
# [13] = compound effects on hepatocellular carcinoma cell viability – HepG2, calcein-AM fluorescence, 48 h, basal, profiling panel (AID 1164); details: higher = more signal; note: test concentration not given here
# [14] = compound effects on multiple myeloma cell viability – MM1S, calcein-AM fluorescence, 48 h, basal, profiling panel (AID 1165); details: higher = more signal;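 note: viability of MM1S multiple myeloma cells under basal unstimulated conditions; test concentration not given here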
# [15] = calcein-AM signal in unstimulated myeloma cells – cell-based, calcein-AM fluorescence, 48 h, PK04 Diversity Set, profiling panel (AID 1166); details: RPMI8226 myeloma viability, higher = more signal;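 note: cells grown under basal conditions without added stimulus; test concentration not given here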
# [16] = JC-1 mitochondrial signal, unstimulated HepG2 cells – cell-based, JC-1 fluorescence, 24 h, 100 nL compound, profiling panel (AID 1167); details: HepG2 mitochondrial potential, higher = more signal; note: test concentration not given here
# [17] = JC-1 mitochondrial signal, unstimulated adipocytes – cell-based, JC-1 fluorescence, 3T3-L1 adipocytes, 24 h, 100 nL compound, profiling panel (AID 1168); details: JC-1 mitochondrial fluorescence, higher = more signal, called active from +8 up or from −8 down; note: test concentration not given here
# [18] = JC-1 mitochondrial signal, unstimulated myeloma cells – cell-based, JC-1 fluorescence, RPMI8226, 24 h, 100 nL compound, profiling panel (AID 1169); details: JC-1 mitochondrial potential fluorescence, higher = more signal; note: test concentration not given here
# [19] = JC-1 mitochondrial signal, unstimulated MM1S myeloma – cell-based, JC-1 fluorescence, 24 h, 100 nL compound, profiling panel (AID 1170); details: MM1S mitochondrial potential, higher = more signal; note: test concentration not given here
# [20] = resazurin metabolic signal in A549 cells – cell-based, resazurin fluorescence, 24 h, PK04 Diversity Set, profiling panel (AID 1171); details: A549 viability, higher = more signal, called active from +8 up or from −8 down; note: test concentration not given here
# NADPH oxidase 4 (Homo sapiens), sequence (Q9NPH5 whole entry, looked up): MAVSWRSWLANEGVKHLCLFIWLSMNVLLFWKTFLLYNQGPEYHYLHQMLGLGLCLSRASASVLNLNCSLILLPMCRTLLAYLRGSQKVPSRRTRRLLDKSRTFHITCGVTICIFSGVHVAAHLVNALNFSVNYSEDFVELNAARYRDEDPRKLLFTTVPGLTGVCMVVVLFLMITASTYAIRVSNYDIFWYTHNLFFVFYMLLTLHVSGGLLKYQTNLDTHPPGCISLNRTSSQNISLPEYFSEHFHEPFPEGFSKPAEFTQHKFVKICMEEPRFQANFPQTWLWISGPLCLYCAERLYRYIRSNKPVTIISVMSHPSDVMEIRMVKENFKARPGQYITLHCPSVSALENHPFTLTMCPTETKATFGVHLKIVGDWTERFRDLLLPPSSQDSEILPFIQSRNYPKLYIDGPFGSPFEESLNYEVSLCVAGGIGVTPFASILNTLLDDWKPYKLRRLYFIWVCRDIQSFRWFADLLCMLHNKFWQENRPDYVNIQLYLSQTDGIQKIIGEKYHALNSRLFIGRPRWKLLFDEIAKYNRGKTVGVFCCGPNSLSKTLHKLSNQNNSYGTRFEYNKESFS
# NADPH oxidase 5 (Homo sapiens), sequence (Q96PH1 whole entry, looked up): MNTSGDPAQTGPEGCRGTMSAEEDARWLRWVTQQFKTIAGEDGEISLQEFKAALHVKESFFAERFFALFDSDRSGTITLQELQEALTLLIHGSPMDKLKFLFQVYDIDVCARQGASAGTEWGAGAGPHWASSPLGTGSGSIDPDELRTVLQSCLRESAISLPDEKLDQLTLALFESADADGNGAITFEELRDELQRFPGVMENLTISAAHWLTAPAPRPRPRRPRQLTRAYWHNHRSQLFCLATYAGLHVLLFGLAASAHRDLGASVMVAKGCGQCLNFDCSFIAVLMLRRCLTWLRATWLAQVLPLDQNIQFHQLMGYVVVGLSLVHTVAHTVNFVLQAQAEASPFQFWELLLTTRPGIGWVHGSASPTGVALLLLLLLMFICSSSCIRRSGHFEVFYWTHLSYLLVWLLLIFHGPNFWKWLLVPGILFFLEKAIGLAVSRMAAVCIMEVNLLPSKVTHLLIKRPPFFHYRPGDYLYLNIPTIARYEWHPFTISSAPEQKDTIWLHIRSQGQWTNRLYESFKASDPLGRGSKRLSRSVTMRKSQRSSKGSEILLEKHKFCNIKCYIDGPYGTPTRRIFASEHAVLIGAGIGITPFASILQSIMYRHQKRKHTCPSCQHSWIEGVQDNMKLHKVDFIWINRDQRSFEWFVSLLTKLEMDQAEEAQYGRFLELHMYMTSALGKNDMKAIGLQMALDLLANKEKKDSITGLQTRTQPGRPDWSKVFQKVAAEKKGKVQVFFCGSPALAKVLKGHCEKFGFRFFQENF
# NADPH oxidase 2 (Homo sapiens), sequence (P04839 whole entry, looked up): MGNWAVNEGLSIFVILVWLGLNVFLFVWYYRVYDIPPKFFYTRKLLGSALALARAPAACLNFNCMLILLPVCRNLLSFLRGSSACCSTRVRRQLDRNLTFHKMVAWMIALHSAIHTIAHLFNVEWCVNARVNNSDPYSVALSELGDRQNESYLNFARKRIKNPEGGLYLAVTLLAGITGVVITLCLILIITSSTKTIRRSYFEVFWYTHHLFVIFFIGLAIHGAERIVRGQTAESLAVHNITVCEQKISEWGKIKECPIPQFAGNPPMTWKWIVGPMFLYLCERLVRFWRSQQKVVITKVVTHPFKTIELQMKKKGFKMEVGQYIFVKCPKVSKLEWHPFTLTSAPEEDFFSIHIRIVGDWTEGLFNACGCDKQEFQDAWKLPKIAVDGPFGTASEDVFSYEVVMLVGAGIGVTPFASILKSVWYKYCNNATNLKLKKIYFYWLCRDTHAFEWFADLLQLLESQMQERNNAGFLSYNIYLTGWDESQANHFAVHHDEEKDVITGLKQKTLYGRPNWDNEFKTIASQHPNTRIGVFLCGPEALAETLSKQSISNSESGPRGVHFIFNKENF
Structure (SMILES),z-score [1],composite z-score [2],z-score [3],z-score [4],z-score [5],z-score [6],z-score [7],z-score [8],z-score [9],z-score [10],z-score [11],z-score [12],z-score [13],z-score [14],z-score [15],z-score [16],z-score [17],z-score [18],z-score [19],z-score [20]
CCN1C(=O)[C@H]2[C@H]3[C@H](O)[C@H](O)CC(=NOCC(C)C)[C@@H]3CC[C@H]2C1=O,-1.87 (inactive),-0.245,0.344 (inactive),0.365 (inactive),0.456 (inactive),0.379 (inactive),-0.126,0.603 (inactive),0.324 (inactive),-0.654,-0.556,-0.0239,-0.308,-0.181,0.922,-0.501,-0.769 (inactive),0.788,0.0483,-0.0226 (inactive)
COc1ccc(O[C@H]2C=C[C@@H](c3ccccc3)O[C@@H]2COC(=O)CCC(C)=NO[C@@H]2O[C@H](COC(C)=O)[C@@H](OC(C)=O)[C@H](OC(C)=O)[C@H]2OC(C)=O)cc1,0.37 (inactive),-0.019,1.73 (inactive),0.583 (inactive),1.1 (inactive),0.539 (inactive),-1.01,1.08 (inactive),1.75 (inactive),0.222,-0.502,0.0711,-0.574,-0.794,-0.433,-1.05,-0.882 (inactive),0.722,-0.375,0.363 (inactive)
COc1cccc([C@H]2Oc3ccc(OC)cc3C(=NO[C@@H](C)c3cn([C@H](CO)Cc4ccccc4)nn3)[C@@H]2O)c1,-2.4 (inactive),-0.147,2.52 (inactive),0.41 (inactive),1.19 (inactive),0.611 (inactive),-0.15,-0.0734 (inactive),-0.424 (inactive),-0.327,-0.53,1.3,-0.55,0.738,-0.631,-1.22,-1.1 (inactive),-0.722,0.339,-0.819 (inactive)
O=C1OCCC=C1C(O)CCc1ccccc1 (stereo not given),-0.27 (inactive),-0.057,0.512 (inactive),-0.57 (inactive),-0.177 (inactive),-0.193 (inactive),-0.136,-0.428 (inactive),0.0181 (inactive),0.111,0.0955,-0.831,-0.354,-0.575,0.146,-0.895,-0.54 (inactive),0.0715,-0.517,-0.0147 (inactive)
COC(=O)CC=C[C@@H](C)[C@@H](C=NOCC[C@@H]1C=C[C@H](OC(C)=O)[C@@H](COC(C)=O)O1)OC,-0.35 (inactive),-0.0969,0.551 (inactive),0.239 (inactive),-0.5 (inactive),0.171 (inactive),-0.801,0.464 (inactive),0.934 (inactive),0.855,1.29,-0.0264,0.436,-0.616,0.238,-0.514,-0.43 (inactive),-0.133,-0.324,-0.393 (inactive)
C[C@H]1CC[C@H]2C(=O)OC(CO)CN2[C@@H]1c1ccc(Br)cc1 (stereo not given in full),-0.565 (inactive),-0.0918,0.382 (inactive),0.675 (inactive),0.647 (inactive),0.223 (inactive),-0.42,0.923 (inactive),-1.15 (inactive),0.324,0.228,0.764,-0.592,-2.22,0.0966,0.292,-0.18 (inactive),0.859,0.23,0.746 (inactive)
CC(C)=CCCC(C)=CCON=C1C[C@@H](O)[C@@H](O)[C@@H]2[C@@H]3C(=O)N(C4CCCCC4)C(=O)[C@@H]3CC[C@@H]12,-0.734 (inactive),-0.147,2.18 (inactive),0.677 (inactive),-0.25 (inactive),0.525 (inactive),-0.367,0.606 (inactive),0.435 (inactive),-0.18,-0.972,-0.345,-1.14,-2.39,-1.36,-1.64,-1.22 (inactive),-0.258,-0.859,0.023 (inactive)
CCOC(=O)[C@H](CC(C)C)NC(=O)CCC1CC(OC(=O)NCc2cccc3ccccc23)CC2(CCCC(COC(=O)NCc3ccncc3)O2)O1 (stereo not given in full),0.432 (inactive),-0.142,7.59 (inactive),1.02 (inactive),-0.416 (inactive),0.42 (inactive),0.351,0.402 (inactive),0.142 (inactive),0.365,0.357,-0.0315,-0.215,-3.43,-1.8,0.991,0.666 (inactive),-0.12,-1.14,0.645 (inactive)
